{"source": "PubChem BioAssay AID372", "about": "(MTDP, 2006)", "note": "Among all 100,000 compounds or so, about 770 (0.77%) were called active. The full list was thinned out, with actives kept by preference. A number with no mark means an inactive call. Rule as the data show it: active = inhibition above about 50%; inactive = the rest."}
{"target": "Gag-Pol polyprotein (Human immunodeficiency virus type 1 group M subtype B (isolate HXB2)) (UniProt P04585)", "assay": "RNase H inhibition, HIV 1 Gag Pol polyprotein, FRET biochemical assay, screening (AID 372)", "settings": "HIV-1 RT RNase H, FRET RNA/DNA substrate fluorescence; at 10 µM; hits give high values"}
{"molecule": "CCc1cccc(C)c1NC(=O)/C(C#N)=C/c1ccccc1", "inhibition": "4%"}
{"molecule": "COc1cccc(/C=C2\\C(=O)NC(=O)N(c3ccc(Cl)c(Cl)c3)C2=O)c1", "inhibition": "1%"}
{"molecule": "O=C1NN(c2ccc(Cl)cc2)C(=O)/C1=C\\c1ccc(O)c(O)c1", "inhibition": "57% (active)"}
{"molecule": "Cc1ccc(NC(=O)C(C)SCc2ccccc2)c(C)c1", "note": "(stereo not drawn)", "inhibition": "13%"}
{"molecule": "CCOC(=O)C1=C(C)N=c2s/c(=C\\c3ccc(OCc4cccc5ccccc45)c(OC)c3)c(=O)n2C1c1ccc(OC)c(OC)c1", "note": "(stereo not drawn)", "inhibition": "55% (active)"}
{"molecule": "O=C(N/N=C/c1ccc(-c2ccc(Cl)cc2Cl)o1)c1ccccc1", "inhibition": "15%"}
{"molecule": "O=C(c1c(Cl)cccc1Cl)N1CCN(c2ccc(Cl)cc2)CC1", "inhibition": "9%"}
{"molecule": "COc1ccc(CN2CCN(Cc3ccccc3C(F)(F)F)CC2)cc1Br", "inhibition": "4%"}
{"molecule": "O=C(CN1C(=O)C2C3CCC(C3)C2C1=O)Nc1ccccc1", "note": "(stereo not drawn)", "inhibition": "14%"}
{"molecule": "CC(=O)c1cccc(NC(=S)NC(=O)c2ccc(C)cc2)c1", "inhibition": "17%"}
{"molecule": "COc1ccc2ccccc2c1/C=C1\\SC(=Nc2cccc(Cl)c2C)NC1=O", "inhibition": "35%"}
{"molecule": "Cc1cccc(C)c1OCCOc1ccc(C=C2C(=O)NC(=S)NC2=O)cc1", "inhibition": "36%"}
{"molecule": "C=CCN1C(=O)/C(=C\\c2ccc(OCc3ccccc3C)c(OC)c2)SC1=S", "inhibition": "16%"}
{"molecule": "O=C(Nc1ccc2nn(-c3ccccc3)nc2c1)c1ccc([N+](=O)[O-])cc1", "inhibition": "12%"}
{"molecule": "COc1ccc(CC(=O)Nc2ccc(Br)cc2F)cc1OC", "inhibition": "12%"}
{"molecule": "CCOc1ccccc1NC(=O)CCN1C(=O)/C(=C/c2ccc(C)cc2)SC1=S", "inhibition": "56% (active)"}
{"molecule": "C/C=C/c1ccc(OCCOCCOc2cccc(C)c2C)c(OC)c1", "inhibition": "15%"}
{"molecule": "Cc1cc(=O)oc2cc3occ(-c4ccccc4)c3cc12", "inhibition": "57% (active)"}
{"molecule": "COc1ccc2c(c1)-c1c(ssc1=S)C(C)(C)N2C(=O)c1ccc(OC)c(OC)c1", "inhibition": "4%"}
{"molecule": "CCCCCN1C(=O)/C(=C2\\SC(=S)N(c3ccc(Br)cc3)C2=O)c2ccccc21", "inhibition": "16%"}
{"molecule": "Cc1n[nH]c(C)c1Sc1ccc(Br)cc1", "inhibition": "50% (active)"}
{"molecule": "Cc1cc(/C=C(\\C#N)C(=O)Nc2ccccc2)c(C)n1-c1sc2c(c1C#N)CCCC2", "inhibition": "15%"}
{"molecule": "COc1ccc2oc(=O)c(C(=O)Nc3ccccc3)cc2c1", "inhibition": "6%"}
{"molecule": "Cc1ccc(N=Cc2ccco2)c(C)c1", "inhibition": "29%"}
{"molecule": "O=C(O)C1CN(S(=O)(=O)c2ccccc2)CCN1S(=O)(=O)c1ccccc1", "note": "(stereo not drawn)", "inhibition": "8%"}
{"molecule": "COC(=O)C1=C(C)NC2=C(C(=O)CC(c3ccccc3)C2)C1c1cc(Br)c(O)c(OC)c1", "note": "(stereo not drawn)", "inhibition": "15%"}
{"molecule": "Cc1ccc(P(=O)(c2ccc(C)cc2)C(C)(C)O)cc1", "inhibition": "0%"}
{"molecule": "COc1ccc(Cl)cc1C(=O)Nc1cccc(C)n1", "inhibition": "0%"}
{"molecule": "O=C(O)CCCCCN1C(=O)C(=O)/C(=C(/O)c2ccc(Cl)cc2)C1c1ccccc1", "note": "(stereo not drawn)", "inhibition": "13%"}
{"molecule": "O=C1OC(c2ccccc2)=N/C1=C\\c1ccc(F)c(Br)c1", "inhibition": "16%"}
{"molecule": "COc1cc(C2/C(=C(\\O)c3ccc(C)cc3)C(=O)C(=O)N2CCCC(=O)O)ccc1O", "note": "(stereo not drawn)", "inhibition": "0%"}
{"molecule": "CN1C(=O)C(=Cc2ccc(-c3ccc(Cl)c([N+](=O)[O-])c3)o2)C(=O)N(C)C1=S", "inhibition": "30%"}
{"molecule": "O=C1CS/C(=N/N=C/c2ccc(-c3ccc(Cl)cc3)o2)N1", "inhibition": "21%"}
{"molecule": "COc1ccc(C2CC(=O)C3=C(C2)NC(C)=C(C(=O)OC2CCCC2)C3c2ccc3c(c2)OCO3)cc1", "note": "(stereo not drawn)", "inhibition": "3%"}
{"molecule": "O=C(N/N=C/c1cccc(Br)c1)C(=O)N1CCCC1", "inhibition": "15%"}
{"molecule": "CCOC(=O)C1=C(C)N=c2s/c(=C\\c3ccc(-c4ccc(OC)cc4[N+](=O)[O-])o3)c(=O)n2C1c1ccc(SC)cc1", "note": "(stereo not drawn)", "inhibition": "52% (active)"}
{"molecule": "N#C/C(=C/Nc1cccc(Cl)c1Cl)c1nc(-c2ccc3c(c2)OCO3)cs1", "inhibition": "58% (active)"}
{"molecule": "Cc1sc(NC(=O)C2CCCCC2)c(C(N)=O)c1C", "inhibition": "7%"}
{"molecule": "O=C(Cc1ccccc1)Nc1ccc2nn(-c3ccc(Cl)cc3)nc2c1", "inhibition": "37%"}
{"molecule": "CCOC(=O)C1=C(C)N=c2s/c(=C\\c3ccccc3O)c(=O)n2C1c1ccc(Cl)cc1", "note": "(stereo not drawn)", "inhibition": "21%"}
{"molecule": "Cc1cc(C)c2oc(-c3ccc(C)c(NC(=O)COc4ccccc4C)c3)nc2c1", "inhibition": "55% (active)"}
{"molecule": "COc1ccc(OCC(=O)Nc2ccc3oc(-c4ccncc4)nc3c2)cc1", "inhibition": "14%"}
{"molecule": "COc1ccc(CCNC(=O)COc2ccc(Br)cc2Cl)cc1OC", "inhibition": "53% (active)"}
{"molecule": "COc1cccc(C(=O)Nc2ccc(-c3ccc(NC(=O)c4cccc(OC)c4)cc3)cc2)c1", "inhibition": "2%"}
{"molecule": "O=C(Nc1ccc(NC(=O)c2cccc3ccccc23)cc1)c1ccccc1", "inhibition": "6%"}
{"molecule": "CCCOc1ccc(C(=O)Nc2ccc3oc(-c4c(F)c(F)c(F)c(F)c4F)nc3c2)cc1", "inhibition": "14%"}
{"molecule": "CCCCOc1ccc(C(=O)N2CCCc3ccccc32)cc1", "inhibition": "13%"}
{"molecule": "CC(=O)Nc1ccc(N=Cc2cccc(C)c2)cc1", "inhibition": "4%"}
{"molecule": "Cc1ccc(C(=O)Nc2cc(Cl)ccc2C)c(Cl)c1", "inhibition": "14%"}
{"molecule": "COc1ccc(-n2cccc2/C=C2/SC(=O)N(C)C2=O)cc1", "inhibition": "53% (active)"}
{"molecule": "O=C(Nc1ccc(-c2ccc(NC(=O)c3ccccc3Cl)c(Cl)c2)cc1Cl)c1ccccc1Cl", "inhibition": "51% (active)"}
{"molecule": "Nc1cccc(-c2nnc(-c3ccccc3)o2)c1", "inhibition": "3%"}
{"molecule": "COc1ccc(OC)c(N2C(=O)NC(=O)C(=Cc3cccs3)C2=O)c1", "inhibition": "1%"}
{"molecule": "CCN(CC)CCOc1c(C)cc(Cl)cc1Cl", "inhibition": "0%"}
{"molecule": "Cc1ccc(OCCCNC(C)(C)C)c(C(C)(C)C)c1", "inhibition": "62% (active)"}
{"molecule": "Cc1cc2c(cc1C)CN(c1cccc(C(=O)N/N=C/c3ccco3)c1)C2", "inhibition": "21%"}
{"molecule": "O=C(Cc1ccc(Cl)cc1)Nc1cccc(-c2nc3cc(Cl)cc(Cl)c3o2)c1", "inhibition": "2%"}
{"molecule": "O=C(c1c(Cl)cccc1Cl)N1CCN(c2ccc(F)cc2)CC1", "inhibition": "54% (active)"}
{"molecule": "CCc1ccc(C2Nc3ccccc3NC3=C2C(=O)CC(c2ccc(OC)cc2)C3)s1", "note": "(stereo not drawn)", "inhibition": "7%"}
{"molecule": "O=C(COC(=O)c1ccc2c(c1)OCCO2)c1ccc(Br)cc1", "inhibition": "0%"}
{"molecule": "S=C(NCc1ccco1)NC1CCCC1", "inhibition": "6%"}
{"molecule": "COc1ccc(/C=N/NC(=O)c2cc(-c3ccc(Cl)cc3)n[nH]2)cc1", "inhibition": "14%"}
{"molecule": "COc1ccc(C2CC(C(F)(F)F)n3nc(C(=O)Nc4cc(OC)c(Cl)cc4OC)c(Cl)c3N2)cc1", "note": "(stereo not drawn)", "inhibition": "14%"}
